# Data published in PubChem BioAssay (NCATS).
# Results filed as inconclusive are left out. Where a call stands in place of a potency, no number is given. A number with no mark means an inactive call. Active and inactive are the calls of the source. The call rests on the fitted dose curve; in most records, active means well fitted curve in the direction sought with a large enough effect; inconclusive means small, poorly fitted or top-dose-only effect, or another doubt; inactive means no such curve, though single readings can be large; an effect the other way counts as inactive or inconclusive.
# Legend:
# [1] = Primary qHTS for inhibitors of nuclear receptor binding SET domain protein 2 (NSD2) in an RCH-ACV wild type WT cells (2C) (AID 1645877); further: nearly all actives have a fitted effect of over 70% in size; further: potency means the concentration at half of the fitted maximal effect
# [2] = target: Glutathione peroxidase 1 (Homo sapiens) (UniProt P07203); assay: Primary qHTS Assay for Inhibitors of Recombinant Selenoprotein Glutathione Peroxidase 1 (GPX1) (AID 1845191); further: nearly all actives have a fitted effect of over 65% in size
# Glutathione peroxidase 1 (Homo sapiens), sequence (P07203 whole entry, looked up): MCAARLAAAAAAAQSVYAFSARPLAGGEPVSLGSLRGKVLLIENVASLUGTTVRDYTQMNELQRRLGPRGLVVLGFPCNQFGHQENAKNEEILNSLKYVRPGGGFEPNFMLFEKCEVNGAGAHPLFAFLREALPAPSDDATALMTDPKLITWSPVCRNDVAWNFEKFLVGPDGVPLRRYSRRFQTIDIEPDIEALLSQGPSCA
# How it was run: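 GR-coupled readout: NADPH consumption tracked by fluorescence, ex 340/em 450 nm, at t=0 and after 15 min at RT. Final mix 10 nM GPX1, 1 mM GSH, 0.5 mM CHP, 0.5 mM NADPH, 100 nM GR, 0.01% BSA, following 30 min enzyme–compound preincubation.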
# [3] = target: Phospholipid hydroperoxide glutathione peroxidase GPX4 (Homo sapiens) (UniProt P36969); assay: Primary qHTS Assay for Inhibitors of Recombinant Selenoprotein Glutathione Peroxidase 4 (GPX4) (AID 1845192); further: series mostly up to about 50 µM; nearly all actives have a fitted effect of over 65% in size
# Phospholipid hydroperoxide glutathione peroxidase GPX4 (Homo sapiens), sequence (P36969 whole entry, looked up): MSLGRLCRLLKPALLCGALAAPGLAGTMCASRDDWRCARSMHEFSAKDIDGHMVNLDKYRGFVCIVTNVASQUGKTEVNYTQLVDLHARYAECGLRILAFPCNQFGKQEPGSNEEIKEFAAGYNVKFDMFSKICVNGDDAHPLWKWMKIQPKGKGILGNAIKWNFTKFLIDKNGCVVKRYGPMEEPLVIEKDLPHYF
# How it was run: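 Steps: GPX4 plus compound, 30 min RT; add GR/GSH/NADPH master mix; start with cumene hydroperoxide; read 340/450 nm fluorescence at 0 and 15 min. Finals were 200 nM GPX4, 1 mM GSH, 0.5 mM CHP, 0.5 mM NADPH, 100 nM GR.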
# [4] = target: Metallo-beta-lactamase type 2 (Klebsiella pneumoniae) (UniProt C7C422); assay: qHTS to identify inhibitors of the New Delhi Metallo-beta-lactamase (NDM): assay validation screen against the NCATS LOPAC Collection (AID 1794843); further: series mostly up to about 38 µM
# Metallo-beta-lactamase type 2 (Klebsiella pneumoniae), sequence (C7C422 whole entry, looked up): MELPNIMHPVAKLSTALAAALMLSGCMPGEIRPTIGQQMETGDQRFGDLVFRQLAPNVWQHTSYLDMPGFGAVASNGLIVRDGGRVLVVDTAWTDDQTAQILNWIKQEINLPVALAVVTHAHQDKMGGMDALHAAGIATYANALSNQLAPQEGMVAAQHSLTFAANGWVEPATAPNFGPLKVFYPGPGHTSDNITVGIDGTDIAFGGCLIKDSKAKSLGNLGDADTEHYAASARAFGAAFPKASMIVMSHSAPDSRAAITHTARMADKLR
# How it was run: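 Absorbance at 485 nm from nitrocefin turnover (50 uM solution added), read at plateau, gives the read-out. Compounds in DMSO were incubated first with 2 nM final NDM-1 in pH 7.0 HEPES buffer containing 1 uM ZnSO4 and 0.01% Tween20.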
compound,measurement,setting,value
CO[C@@H]1[C@H](O)[C@@H](O[C@@H]2C[C@H]3CC[C@@H]4C(CC[C@]5(C)[C@@H](C6=CC(=O)OC6)CC[C@]45O)[C@@]3(C)[C@H](O)C2)O[C@H](C)[C@@H]1O[C@@H]1O[C@H](CO)[C@@H](O)[C@H](O)[C@H]1O (some centres not stated),Potency,[1],0.304 µM (active)
same,Potency,[2],inactive
same,Potency,[3],inactive
CC(C)C1(OO)C=C2C(=O)CC3C(C)(C(=O)O)CCCC3(C)C2CC1 (configuration not stated),Potency,[1],inactive
same,Potency,[2],inactive
same,Potency,[3],inactive
CC(=O)c1c(O)c(C)c(O)c(Cc2c(O)c3c(c(C(=O)/C=C/c4ccccc4)c2O)OC(C)(C)C=C3)c1O,Potency,[1],inactive
same,Potency,[4],inactive
same,Potency,[2],inactive
same,Potency,[3],inactive
COC1C(O)C(C)OC(OC2C(CO)O[C@@H](O[C@@H]3CC4CCC5C(CC[C@]6(C)[C@@H](C7=CC(=O)OC7)CC[C@]56O)[C@@]4(C)[C@H](O)C3)C(O)C2O)C1O (some centres not stated),Potency,[1],0.483 µM (active)
same,Potency,[2],inactive
same,Potency,[3],inactive
CCCCCCn1c(=O)c(C(=O)Nc2ccc(C(=O)OCCC)cc2)c(O)c2ccccc21,outcome,[1],inactive [at 9.23 µM]
same,outcome,[2],inactive [at 9.52 µM]
same,"activity change, negative = inhibition",[3],18.5% [at 9.73 µM]
COc1c(C(C)C)cc2c(c1O)[C@@]1(C(=O)O)CCCC(C)(C)C1CC2 (some centres not stated),Potency,[1],inactive
same,Potency,[2],inactive
same,Potency,[3],inactive
C=CC(C)(O)CC/C=C(\C)C(=O)O[C@H]1[C@H](O)[C@@H](CO)O[C@@H](OC(=O)[C@]23CCC(C)(C)CC2C2=CCC4[C@@]5(C)CC[C@H](O[C@@H]6O[C@H](CO[C@@H]7OC[C@H](O)[C@H](O)[C@H]7O[C@@H]7OC[C@@H](O)[C@H](O)[C@H]7O)[C@@H](O)[C@H](O)[C@H]6O)C(C)(C)C5CC[C@@]4(C)[C@]2(C)CC3)[C@@H]1OC1OC(C)C(O[C@@H]2OC[C@@H](O)[C@H](O[C@@H]3OC[C@@H](O)[C@H](O)[C@H]3O)[C@H]2O)C(O)C1O (some centres not stated),"activity change, negative = cell killing",[1],-28.4% [at 9.23 µM]
same,outcome,[2],inactive [at 9.52 µM]
same,"activity change, negative = inhibition",[3],0.212% [at 9.73 µM]
